Results on 40 molecules are retold here after PubChem BioAssay (Tox21).

Where “and” joins values, the source holds several entries; their conditions need not be identical. Equal entries are not always repeated. Inconclusive results are not listed. Where a call stands in place of a potency, no number is given. More than one record can exist for a structure, and the calls need not agree. Calls of active or inactive are those of the source. Calls follow the shape of the dose curve; as a rule, active = well fitted cell-killing curve with a large enough effect in the repeat runs; inconclusive = weak or mixed curves; inactive = no such curve, though single readings can be large or run the other way.
Potency is read from the fitted curve at half-maximal effect.

This test can be described thus: qHTS assay for identifying genotoxic compounds that show differential cytotoxicity against isogenic chicken DT40 cell lines with known DNA damage response pathways - Rad54/Ku70 mutant cell line (AID 743015). Also: nearly all actives have a fitted effect of over 60% in size. Conditions: DT40 Rad54/Ku70 mutant viability, CellTiter-Glo, 40 h; series mostly up to 66.8 µM. An excerpt: National Center for Advancing Translational Sciences [NCATS]
NIH Chemical Genomics Center [NCGC]
U.S. Environmental Protection Agency [EPA]
National Institutes of Environmental Health Sciences [NIEHS]
National Toxicology Program [NTP]
U.S. Food and Drug Administration [FDA]
DNA repair pathways play a critical role in cellular homeostasis by repairing DNA damage induced by endogenous processes and xenobiotics. Isogenic chicken DT40 cell lines deficient in different DNA repair pathways can be used to identify genotoxic compounds and aid in characterizing the nature of the DNA damage induced. Two DNA repair-deficient cell lines with disrupted genes, Rad54/Ku70 or Rev3, were used to screen the Tox21 10K compound library. Possible genotoxicity was based on the presence of a significant increase in cytotoxicity in one or more of the DNA repair-deficient cell lines compared to that observed in the parental DNA repair-proficient cell line. CellTiter Glo viability assay (Promega, Madison, WI) was used to measure cell viability in these cells after compound treatment. This assay includes the data from the Rad54/Ku70 mutant cell line.
Tox21 Assay Protocol Summary:
300 DT40 mutant cells in 5 uL/well were dispensed into white, solid-bottom 1536-well plates using a Multidrop Combi (ThermoFisher Scientific, Waltham, MA) dispenser. After the assay plates were incubated at 37 C/5% CO2 for approximately 0.5 hour, 23 nL of compounds dissolved in DMSO, positive controls or DMSO only was transferred into the assay plate by a pintool work station (Kalypsys, San Diego, CA). The assay plates were incubated at 37 C/5% CO2 for 40 hours. After 5 uL per well of CellTiter-Glo reagent was added into each well of the assay plates, the plates were incubated for 30 min at room temperature and the luminescence intensity of the plates was measured using a ViewLux (PerkinElmer, Shelton, CT) plate reader.
For the molecule `Cc1ccc(/C(=C\CN2CCCC2)c2ccccn2)cc1`, the Potency is 23.7 µM (active) and 64.3 µM (active). For the molecule `Cc1ccc(C)c(O)c1`, the Potency result was “inactive”.

`NCCOCCO`: the Potency result was “inactive”. Turning to `c1ccc2cc3ccccc3cc2c1`, the Potency result is “inactive”.

Turning to `Oc1ccc(C(c2ccc(O)cc2)C(Cl)(Cl)Cl)cc1`, the Potency was 60.9 µM (active) and 19.3 µM (active). The result for `CCCCCC1C(=O)CCC1CC(=O)OC` (stereo not given) reads “inactive”; that for `C=C[C@H]1CN2CC[C@H]1C[C@@H]2[C@@H](O)c1ccnc2ccc(OC)cc12`, 29.8 µM (active) and 60.1 µM (active); that for `Nc1ccc(N)c(Cl)c1`, “inactive”. Take `CC(C)=CCO`: the Potency entry is “inactive”. With `C[C@]12C=CC(=O)C=C1CC[C@H]1[C@@H]3C[C@@H](O)[C@](O)(C(=O)CO)[C@@]3(C)C[C@H](O)[C@@]12F` the figure was 48.6 µM (active); with `O=C(O)c1ccc(O)cc1`, “inactive”; with `C1CN(SSN2CCOCC2)CCO1`, 19.3 µM (active).

Consider `C=CCCCCCCCCCC`, for which the Potency result is “inactive”.

In the case of `Brc1nc2ccccc2s1`, the Potency entry is “inactive”. With `O=S1(=O)CCCO1` the entry was “inactive”.

For the molecule `COc1ccc(C(=O)c2ccccc2O)c(O)c1`, the Potency result was “inactive”. As for `CC1(C)C(C=C(Cl)Cl)C1C(=O)OCc1cccc(Oc2ccccc2)c1` (stereo not given), the Potency result was “inactive”. With `CCC(=O)O[C@H]1[C@H](O[C@@H]2[C@@H](C)[C@H](O[C@H]3C[C@@](C)(OC)[C@@H](O)[C@H](C)O3)[C@@H](C)C(=O)O[C@H](CC)[C@@](C)(O)[C@H](O)[C@@H](C)C(=O)[C@H](C)C[C@@]2(C)O)O[C@H](C)C[C@@H]1N(C)C` the entry was “inactive and 36.1 µM (active)”; with `C[C@]12CC[C@@H]3c4ccc(O)cc4CC[C@H]3[C@@H]1CC[C@@H]2O`, 26.6 µM (active) and 54.5 µM (active); with `Cc1ccc(N)c([N+](=O)[O-])c1`, “inactive”.

For the molecule `O=C(O)CCCCCCCCCCCC(=O)O`, the Potency result is “inactive”. Turning to `COC(=O)c1ccc(C)cc1`, the Potency entry is “inactive”. The result for `FC(F)(F)C(Cl)Br` (stereo not given) reads “inactive”; that for `CCc1cccc2c3c([nH]c12)C(CC)(CC(=O)O)OCC3` (stereo not given), “inactive”. With `COc1cc([C@H]2Oc3cc([C@H]4Oc5cc(O)cc(O)c5C(=O)[C@@H]4O)ccc3O[C@@H]2CO)ccc1O` the figure was 29.8 µM (active) and 48.4 µM (active); with `C1COCCN1`, “inactive”. Consider `Clc1ccc(Sc2cc(Cl)c(Cl)cc2Cl)cc1`, for which the Potency entry is “inactive”.

`CC(=O)Nc1ccc2c(c1)Cc1cc(NC(C)=O)ccc1-2`: the Potency entry is “inactive”. The result for `O=C(CCCN1CCC(O)(c2ccc(Cl)cc2)CC1)c1ccc(F)cc1` reads 5.96 µM (active) and 1.72 µM (active). The result for `Nc1ccc2c(O)cc(S(=O)(=O)O)cc2c1` reads “inactive”. Regarding `CN1CCOCC1`, the Potency entry is “inactive”.

With `CCCCCCOCCOCCO`, the Potency entry was “inactive”.

As for `C=CN1CCCC1=O`, the Potency entry was “inactive”. The result for `OC[C@H]1O[C@@H]2O[C@H]3[C@H](O)[C@@H](O)[C@@H](O[C@H]4[C@H](O)[C@@H](O)[C@@H](O[C@H]5[C@H](O)[C@@H](O)[C@@H](O[C@H]6[C@H](O)[C@@H](O)[C@@H](O[C@H]7[C@H](O)[C@@H](O)[C@@H](O[C@H]1[C@H](O)[C@H]2O)O[C@@H]7CO)O[C@@H]6CO)O[C@@H]5CO)O[C@@H]4CO)O[C@@H]3CO` reads “inactive”. On to `CN(C)/N=N/c1nc[nH]c1C(N)=O`, for which the Potency is 62 µM (active). On to `CC[C@]12CCCN3CCc4c(n(c5ccccc45)[C@@](O)(C(=O)OC)C1)[C@@H]32`, for which the Potency entry was “inactive”. Take `COc1ccc(-c2coc3cc(O)cc(O)c3c2=O)cc1`: the Potency was 27.3 µM (active). Take `OC[C@@H](O)[C@@H](O[C@@H]1O[C@H](CO)[C@H](O)[C@H](O)[C@H]1O)[C@H](O)[C@@H](O)CO`: the Potency result is “inactive”.

Take `Cc1ccc2c(c1)C(=O)OC2=O`: the Potency result is “inactive”. The result for `C=CCOC(=O)C(=C)C` reads “inactive”.
